Laboratory results from PubChem BioAssay (EPA / NIEHS).
Activity calls are given as the source filed them. How the source made its calls: active means hit-call score of the fitted dose curve at least 0.9, where 1 is the maximum; inactive means score below 0.9.

How the values were obtained:
[1] = target: Transcription factor E2F1 (Homo sapiens) (UniProt Q01094); assay: ATG_E2F_CIS: Attagene CIS-FACTORIAL HepG2 Assay for human E2F Transcription Factor 1 (AID 2282935); conditions: HepG2 Attagene cis-reporter, E2F reporter RNA transcripts; actives raise or lower the signal
Method in brief: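 Endogenous E2F1 activity read through cis-promoter reporter units transfected into HepG2. After 24 h compound treatment, reporter mRNA measured by RT-PCR, HpaI digestion and capillary electrophoresis. Bidirectional fit versus DMSO.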

[2] = ATG_E_Box_CIS: Attagene CIS-FACTORIAL HepG2 Assay for human Enhancer Box (E-box) (AID 2282936); conditions: HepG2 E-box cis-reporter transcription, actives raise or lower the signal
Method in brief: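 HepG2 cells transiently transfected with multiplexed cis-element reporter units, dosed 24 h; reporter mRNA quantified by RT-PCR, 6-FAM labelling, HpaI digestion and capillary electrophoresis. E-box (USF1) signal fitted bidirectionally vs DMSO.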

[3] = ATG_M_61_CIS: Attagene CIS-FACTORIAL HepG2 Assay for M61 Transcription Factor (Internal Marker) (AID 2282937); conditions: HepG2 Attagene CIS-FACTORIAL M61 internal marker reporter; actives raise or lower the signal
Method in brief: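 Background-control endpoint: HepG2 cells with cis-regulated reporter constructs, 24 h exposure, reporter mRNA detected via fluorescent primer extension and capillary electrophoresis; values from bidirectional fitting with DMSO baseline.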

[4] = ATG_EGR_CIS: Attagene CIS-FACTORIAL HepG2 Assay for human Early Growth Response 1 (EGR1) (AID 2282938); conditions: HepG2 Attagene CIS-FACTORIAL EGR reporter mRNA; actives raise or lower the signal
Method in brief: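 Endpoint derived by bidirectional fitting versus DMSO vehicle. Method: cis-promoter reporter units transfected into HepG2, 24 h dosing, RNA isolation, RT-PCR with 6-FAM primer extension and HpaI digestion, then capillary electrophoresis fluorescence detection.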

[5] = ATG_M_19_CIS: Attagene CIS-FACTORIAL HepG2 Assay for M19 Transcription Factor (Internal Marker) (AID 2282939); conditions: HepG2 Attagene CIS-FACTORIAL M19 internal marker reporter; actives raise or lower the signal
Method in brief: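 Chemical-treated HepG2 (24 h) with MRTU constructs; reporter transcripts detected by fluorescent RT-PCR fragment analysis on capillary electrophoresis. Internal background marker, DMSO as baseline.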

[6] = ATG_ERE_CIS: Attagene CIS-FACTORIAL HepG2 Assay for Estrogen Response Element (ERE) (AID 2282940); conditions: HepG2 ERE cis-reporter, Attagene RNA transcript; actives raise or lower the signal
Method in brief: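 Human liver cells (HepG2) bearing transiently transfected, promoter-regulated reporter units were exposed 24 h. Reporter mRNA induction was detected by capillary electrophoresis of labelled RT-PCR products and fitted bidirectionally to DMSO.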

[7] = ATG_Ets_CIS: Attagene CIS-FACTORIAL HepG2 Assay for human Erythroblast Transformation Specific (ETS) (AID 2282941); conditions: HepG2 ETS cis-reporter transcription, actives raise or lower the signal
Method in brief: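 HepG2 cells transiently transfected with cis-promoter reporter transcription units were dosed for 24 h; reporter mRNA was measured by RT-PCR, 6-FAM primer extension, HpaI digestion and capillary electrophoresis, with bidirectional fitting against DMSO baseline.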

[8] = target: Hepatocyte nuclear factor 3-beta (Homo sapiens) (UniProt Q9Y261); assay: ATG_FoxA2_CIS: Attagene CIS-FACTORIAL HepG2 Assay for human Forkhead box A2 (FOXA2) (AID 2282942); conditions: HepG2 cis-reporter transcription factor activity, 24 h; actives raise or lower the signal
Method in brief: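 Measured: reporter mRNA induction or loss in HepG2 transiently carrying multiple cis-regulated reporter units, 24 h after dosing. Quantified by RT-PCR plus capillary electrophoresis, normalised to DMSO.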

[9] = ATG_GATA_CIS: Attagene CIS-FACTORIAL HepG2 Assay for human GATA Binding Protein (AID 2282944); conditions: HepG2 GATA cis-element reporter, Attagene multiplex mRNA; actives raise or lower the signal
Method in brief: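 Transfected cis-reporter HepG2 cells were treated with chemicals for 24 hours. Total RNA was then converted to cDNA, amplified with reporter-specific primers and analysed by fluorescent capillary electrophoresis, using DMSO-treated wells as baseline.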

[10] = ATG_GLI_CIS: Attagene CIS-FACTORIAL HepG2 Assay for human Zinc Finger Protein GLI1 (AID 2282945); conditions: HepG2, Attagene cis-factorial reporter mRNA, GLI element; actives raise or lower the signal
Method in brief: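 Transiently transfected HepG2 cells report endogenous transcription factor activity via cis-element-driven reporter units. After 24 h compound exposure, reporter mRNA was measured by RT-PCR with capillary electrophoresis; bidirectional fitting against DMSO baseline.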

[11] = target: Bile acid receptor (Homo sapiens) (UniProt Q96RI1); assay: ATG_IR1_CIS: Attagene CIS-FACTORIAL HepG2 Assay for human Nuclear Receptor Subfamily 1 Group H Member 4 (NR1H4), IR1 submotif (AID 2282946); conditions: IR1 reporter transcription, actives raise or lower the signal
Method in brief: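 HepG2 cells transiently transfected with multiple cis-promoter-driven reporter units to measure endogenous transcription factor activity; 24 h exposure. Reporter mRNA read by RT-PCR, FAM labelling, HpaI digestion and capillary electrophoresis. Bidirectional fit versus DMSO.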

[12] = ATG_ISRE_CIS: Attagene CIS-FACTORIAL HepG2 Assay for human Interferon Regulatory Factor 1 (IRF1) binding to an Interferon-Stimulated Response Element (ISRE) (AID 2282948); conditions: HepG2 ISRE cis-reporter (Attagene), mRNA transcription readout; actives raise or lower the signal
Method in brief: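 HepG2 cells transiently transfected with multiplexed cis-promoter reporter units; after 24 h compound exposure, reporter mRNA quantified by RT-PCR, FAM labelling, HpaI digestion and capillary electrophoresis. Bidirectional fit versus DMSO baseline.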

[13] = ATG_M_32_CIS: Attagene CIS-FACTORIAL HepG2 Assay for M32 Transcription Factor (Internal Marker) (AID 2282949); conditions: HepG2 Attagene cis-factorial M32 reporter, mRNA; actives raise or lower the signal;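 further: background control marker of the multiplexed CIS panel rather than a real target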
Method in brief: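 Fluorescent capillary electrophoresis peaks of HpaI-digested, FAM-labelled RT-PCR reporter products give the signal. Source: transiently transfected human liver HepG2 cells, 24 h after chemical dosing; bidirectional fitting against DMSO.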

[14] = ATG_M_06_CIS: Attagene CIS-FACTORIAL HepG2 Assay for M06 Transcription Factor (Internal Marker) (AID 2282950); conditions: HepG2 Attagene CIS-FACTORIAL M06 internal marker reporter; actives raise or lower the signal
Method in brief: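 Cells (HepG2, transiently carrying cis-driven reporter units) receive chemical for 24 h before RNA isolation. Reporter cDNA is PCR-amplified, FAM-labelled by primer extension, HpaI-digested and sized on a capillary analyser.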

[15] = target: Hypoxia-inducible factor 1-alpha (Homo sapiens) (UniProt Q16665); assay: ATG_HIF1a_CIS: Attagene CIS-FACTORIAL HepG2 Assay for human Hypoxia Inducible Factor 1 (HIF1A) (AID 2282951); conditions: HepG2 Attagene cis-factorial HIF1a reporter transcription; actives raise or lower the signal
Method in brief: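 Dosed 24 h, transfected HepG2 cells yielded total RNA whose reporter transcripts were RT-PCR-amplified and sized by capillary electrophoresis using fluorescent labelling; DMSO defined baseline, with gain and loss of signal both fitted.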

[16] = target: Hepatocyte nuclear factor 6 (Homo sapiens) (UniProt Q9UBC0); assay: ATG_HNF6_CIS: Attagene CIS-FACTORIAL HepG2 Assay for human Hepatocyte Nuclear Factor 6 (HNF6) (AID 2282952); conditions: HepG2 Attagene cis-factorial HNF6 reporter transcription; actives raise or lower the signal
Method in brief: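 Transiently transfected HepG2 cells expressing cis-regulated reporter transcription units were exposed to chemical for 24 h in a 24-well format. Reporter transcript abundance was determined by fluorescence capillary electrophoresis.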

[17] = target: Heat shock factor protein 1 (Homo sapiens) (UniProt Q00613); assay: ATG_HSE_CIS: Attagene CIS-FACTORIAL HepG2 Assay for human Heat Shock Transcription Factor 1 (HSE) (AID 2282953); conditions: HepG2 HSE cis-reporter, Attagene RNA transcription; actives raise or lower the signal
Method in brief: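 Liver-derived HepG2 cells carry transiently introduced multiple reporter units governed by cis promoters. Reporter RNA measured 24 h post-dose through reverse transcription, PCR amplification, fluorescent labelling and capillary electrophoresis, normalised to DMSO.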

[18] = ATG_MRE_CIS: Attagene CIS-FACTORIAL HepG2 Assay for human Metal Responsive Element (MRE) (AID 2282954); conditions: HepG2 MRE cis-reporter transcription, Attagene multiplex; actives raise or lower the signal
Method in brief: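 HepG2 cells transiently transfected with cis-element-driven reporter units; mRNA measured 24 h after dosing. Reporter transcripts quantified by RT-PCR, FAM labelling, HpaI digestion and capillary electrophoresis; bidirectional fit versus DMSO.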

[19] = ATG_GRE_CIS: Attagene CIS-FACTORIAL HepG2 Assay for human Glucocorticoid Response Elements (GRE) (AID 2282947); conditions: HepG2 GRE cis-reporter, Attagene multiplex mRNA; actives raise or lower the signal
Method in brief: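 Transiently transfected HepG2 cells carrying GRE cis-reporter units (endogenous TF activity) dosed 24 h; reporter mRNA quantified by RT-PCR, 6-FAM labelling, HpaI digestion and capillary electrophoresis. Bidirectional fit versus DMSO baseline.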

Sequence of Bile acid receptor (Homo sapiens) (Q96RI1 whole entry, looked up): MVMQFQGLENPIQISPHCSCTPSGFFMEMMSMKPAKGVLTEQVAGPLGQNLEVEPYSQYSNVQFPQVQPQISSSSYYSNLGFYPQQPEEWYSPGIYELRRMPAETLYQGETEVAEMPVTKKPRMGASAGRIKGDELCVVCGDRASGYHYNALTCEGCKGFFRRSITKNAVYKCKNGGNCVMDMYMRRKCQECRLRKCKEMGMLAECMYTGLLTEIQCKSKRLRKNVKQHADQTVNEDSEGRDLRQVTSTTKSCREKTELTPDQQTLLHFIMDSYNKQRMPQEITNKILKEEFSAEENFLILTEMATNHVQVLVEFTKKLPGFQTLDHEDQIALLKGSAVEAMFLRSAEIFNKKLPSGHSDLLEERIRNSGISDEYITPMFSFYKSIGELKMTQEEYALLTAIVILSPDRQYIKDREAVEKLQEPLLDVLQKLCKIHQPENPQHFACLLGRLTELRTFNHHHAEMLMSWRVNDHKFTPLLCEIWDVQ
Sequence of Transcription factor E2F1 (Homo sapiens) (Q01094 whole entry, looked up): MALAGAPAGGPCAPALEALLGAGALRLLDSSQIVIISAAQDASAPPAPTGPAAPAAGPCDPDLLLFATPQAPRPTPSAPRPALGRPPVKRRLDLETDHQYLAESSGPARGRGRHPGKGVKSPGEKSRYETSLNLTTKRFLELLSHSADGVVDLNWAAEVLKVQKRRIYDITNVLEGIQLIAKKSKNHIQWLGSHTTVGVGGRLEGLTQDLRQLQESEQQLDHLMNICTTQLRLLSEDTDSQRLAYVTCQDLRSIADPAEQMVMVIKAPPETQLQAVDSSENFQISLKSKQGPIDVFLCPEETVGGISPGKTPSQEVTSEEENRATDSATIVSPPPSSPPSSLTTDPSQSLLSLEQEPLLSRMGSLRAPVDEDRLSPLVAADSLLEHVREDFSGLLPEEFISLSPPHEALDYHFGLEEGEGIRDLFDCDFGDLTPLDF
Sequence of Hepatocyte nuclear factor 6 (Homo sapiens) (Q9UBC0 whole entry, looked up): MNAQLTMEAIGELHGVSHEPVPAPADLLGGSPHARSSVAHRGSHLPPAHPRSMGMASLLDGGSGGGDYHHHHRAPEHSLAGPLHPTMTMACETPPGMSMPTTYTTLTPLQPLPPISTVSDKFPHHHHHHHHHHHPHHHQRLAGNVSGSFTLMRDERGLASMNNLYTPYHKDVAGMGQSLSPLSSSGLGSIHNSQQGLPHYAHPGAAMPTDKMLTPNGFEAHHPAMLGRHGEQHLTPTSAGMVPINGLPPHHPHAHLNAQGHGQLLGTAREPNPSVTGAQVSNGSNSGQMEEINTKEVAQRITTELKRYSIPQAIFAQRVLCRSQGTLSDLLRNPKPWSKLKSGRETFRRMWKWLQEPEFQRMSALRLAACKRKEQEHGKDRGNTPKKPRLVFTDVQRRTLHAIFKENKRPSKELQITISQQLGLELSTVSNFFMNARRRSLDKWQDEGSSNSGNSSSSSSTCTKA
Sequence of Heat shock factor protein 1 (Homo sapiens) (Q00613 whole entry, looked up): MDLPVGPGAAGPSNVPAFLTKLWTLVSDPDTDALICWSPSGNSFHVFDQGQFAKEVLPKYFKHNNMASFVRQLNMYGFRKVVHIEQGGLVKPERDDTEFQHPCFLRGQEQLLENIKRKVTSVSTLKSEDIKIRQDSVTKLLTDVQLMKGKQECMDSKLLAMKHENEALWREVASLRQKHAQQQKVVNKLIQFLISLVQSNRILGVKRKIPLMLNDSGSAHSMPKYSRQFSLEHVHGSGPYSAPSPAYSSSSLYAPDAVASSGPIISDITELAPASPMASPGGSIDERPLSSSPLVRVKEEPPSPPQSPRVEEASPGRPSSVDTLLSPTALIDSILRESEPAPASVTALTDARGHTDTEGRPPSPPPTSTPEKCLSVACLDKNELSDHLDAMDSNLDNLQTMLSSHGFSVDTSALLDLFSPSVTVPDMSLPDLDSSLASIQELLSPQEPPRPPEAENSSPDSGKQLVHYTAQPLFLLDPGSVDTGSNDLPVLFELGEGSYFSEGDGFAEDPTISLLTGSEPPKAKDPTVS
Sequence of Hypoxia-inducible factor 1-alpha (Homo sapiens) (Q16665 whole entry, looked up): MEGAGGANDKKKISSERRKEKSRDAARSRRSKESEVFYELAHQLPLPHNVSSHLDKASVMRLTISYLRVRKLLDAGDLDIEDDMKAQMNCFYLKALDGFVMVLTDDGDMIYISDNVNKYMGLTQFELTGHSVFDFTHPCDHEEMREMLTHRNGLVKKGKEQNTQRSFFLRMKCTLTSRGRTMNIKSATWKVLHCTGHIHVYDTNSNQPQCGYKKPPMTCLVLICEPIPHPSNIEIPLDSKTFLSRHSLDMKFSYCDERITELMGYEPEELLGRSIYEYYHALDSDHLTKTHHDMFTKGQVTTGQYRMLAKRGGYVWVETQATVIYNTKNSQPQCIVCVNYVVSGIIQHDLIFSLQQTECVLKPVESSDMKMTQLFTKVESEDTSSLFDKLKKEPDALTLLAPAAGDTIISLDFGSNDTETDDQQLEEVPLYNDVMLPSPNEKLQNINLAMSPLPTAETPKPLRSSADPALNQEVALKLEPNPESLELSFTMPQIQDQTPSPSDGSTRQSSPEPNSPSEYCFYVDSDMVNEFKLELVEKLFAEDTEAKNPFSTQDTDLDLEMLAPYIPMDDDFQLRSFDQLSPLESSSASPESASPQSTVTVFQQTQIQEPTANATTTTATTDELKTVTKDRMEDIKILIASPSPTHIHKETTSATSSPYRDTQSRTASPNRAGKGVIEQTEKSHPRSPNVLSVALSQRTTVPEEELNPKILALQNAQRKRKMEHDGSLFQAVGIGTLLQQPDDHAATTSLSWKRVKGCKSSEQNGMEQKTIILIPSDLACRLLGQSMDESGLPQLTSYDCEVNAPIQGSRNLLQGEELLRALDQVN
Sequence of Hepatocyte nuclear factor 3-beta (Homo sapiens) (Q9Y261 whole entry, looked up): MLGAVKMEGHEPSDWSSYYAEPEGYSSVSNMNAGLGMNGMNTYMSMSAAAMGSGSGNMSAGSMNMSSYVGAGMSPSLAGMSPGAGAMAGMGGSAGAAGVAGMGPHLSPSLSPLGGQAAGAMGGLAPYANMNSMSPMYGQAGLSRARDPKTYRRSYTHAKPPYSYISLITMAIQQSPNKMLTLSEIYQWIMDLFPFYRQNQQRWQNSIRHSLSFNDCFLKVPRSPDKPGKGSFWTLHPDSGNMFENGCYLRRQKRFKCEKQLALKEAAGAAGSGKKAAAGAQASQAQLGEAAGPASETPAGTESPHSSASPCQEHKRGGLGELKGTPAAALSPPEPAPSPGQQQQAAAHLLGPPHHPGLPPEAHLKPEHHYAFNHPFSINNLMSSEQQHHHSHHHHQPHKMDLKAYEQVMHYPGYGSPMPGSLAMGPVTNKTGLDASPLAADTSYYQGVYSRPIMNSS

OCC(F)(F)C(F)(F)C(F)(F)C(F)(F)C(F)(F)C(F)(F)F
AC50 [1]: 234 µM (active) | AC50 [2]: 150 µM (active) | outcome [3]: inactive | AC50 [4]: 248 µM (active) | outcome [5]: inactive | outcome [6]: inactive | AC50 [7]: 236 µM (active) | outcome [8]: inactive | outcome [9]: inactive | outcome [10]: inactive | outcome [11]: inactive | outcome [12]: inactive | outcome [13]: inactive | outcome [14]: inactive | outcome [15]: inactive | outcome [16]: inactive | outcome [17]: inactive | outcome [18]: inactive

C=CC(F)(F)C(F)(F)C(F)(F)C(F)(F)C(F)(F)C(F)(F)C(F)(F)C(F)(F)C=C
outcome [1]: inactive | outcome [2]: inactive | outcome [3]: inactive | outcome [4]: inactive | outcome [5]: inactive | AC50 [6]: 4.46 µM (active) | outcome [7]: inactive | outcome [8]: inactive | outcome [9]: inactive | outcome [10]: inactive | outcome [19]: inactive | outcome [12]: inactive | outcome [13]: inactive | outcome [14]: inactive | outcome [15]: inactive | outcome [16]: inactive | outcome [17]: inactive | outcome [18]: inactive

CO[Si](OC)(c1ccccc1)c1ccccc1
outcome [1]: inactive | outcome [2]: inactive | outcome [3]: inactive | outcome [4]: inactive | outcome [5]: inactive | AC50 [6]: 72.8 µM (active) | outcome [7]: inactive | outcome [8]: inactive | outcome [9]: inactive | outcome [10]: inactive | outcome [19]: inactive | outcome [12]: inactive | outcome [13]: inactive | outcome [14]: inactive | outcome [15]: inactive | outcome [16]: inactive | outcome [17]: inactive | outcome [18]: inactive

CCCCCCCOC(=O)c1ccccc1C(=O)OCCCCCCC
outcome [1]: inactive | outcome [2]: inactive | outcome [3]: inactive | outcome [4]: inactive | outcome [5]: inactive | outcome [6]: inactive | outcome [7]: inactive | outcome [8]: inactive | outcome [9]: inactive | outcome [10]: inactive | outcome [11]: inactive | outcome [19]: inactive | outcome [12]: inactive | outcome [13]: inactive | outcome [14]: inactive | outcome [15]: inactive | outcome [16]: inactive | outcome [17]: inactive | outcome [18]: inactive

Nc1ccc([N+](=O)[O-])cc1O
outcome [1]: inactive | outcome [2]: inactive | outcome [3]: inactive | outcome [4]: inactive | outcome [5]: inactive | outcome [6]: inactive | outcome [7]: inactive | outcome [8]: inactive | outcome [9]: inactive | outcome [10]: inactive | outcome [11]: inactive | outcome [19]: inactive | outcome [12]: inactive | outcome [13]: inactive | outcome [14]: inactive | AC50 [15]: 31 µM (active) | outcome [16]: inactive | outcome [17]: inactive | outcome [18]: inactive

CCc1ccc(C(c2ccc(CC)cc2)C(Cl)Cl)cc1
outcome [1]: inactive | outcome [2]: inactive | outcome [3]: inactive | outcome [4]: inactive | outcome [5]: inactive | AC50 [6]: 40.1 µM (active) | outcome [7]: inactive | outcome [8]: inactive | outcome [9]: inactive | outcome [10]: inactive | outcome [19]: inactive | outcome [12]: inactive | outcome [13]: inactive | outcome [14]: inactive | outcome [15]: inactive | outcome [16]: inactive | outcome [17]: inactive | outcome [18]: inactive
